Reference: PubChem BioAssay (Tox21)
Inconclusive results are not listed. Where a call stands in place of a potency, no number is given. A number with no mark means an inactive call. Activity calls are given as the source filed them. Unless noted, calls follow the shape of the dose curve; as a rule, active = well fitted curve in the direction sought with a large enough effect in the repeat runs; inconclusive = weak or mixed curves; inactive = no such curve, though single readings can be large; an effect the other way counts as inactive or inconclusive.

How the values were obtained:
[1] = target: Aryl hydrocarbon receptor (Homo sapiens) (UniProt P35869); assay: qHTS assay to identify small molecule that activate the aryl hydrocarbon receptor (AhR) signaling pathway (AID 743085); also: nearly all actives have a fitted effect of over 15% in size; also: potency is read from the fitted curve at half-maximal effect;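 as to activation: HG2L7.5c1 human HepG2 liver cells with stably integrated DRE-driven firefly reporter; series mostly up to about 70 µM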
Outline: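 Luminescence read-out: ONE-Glo reagent, 30 min at room temperature, in HG2L7.5c1 HepG2 reporter cells treated 24 h at 37C. Viability was measured beforehand by CellTiter-Fluor fluorescence after 30 min at 37C.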

[2] = qHTS assay to identify small molecule that activate the aryl hydrocarbon receptor (AhR) signaling pathway - cell viability counter screen (AID 743086);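 also: HepG2 liver cells carrying the AhR DRE luciferase reporter; series mostly up to about 70 µM; nearly all actives have a fitted effect of over 45% in size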
Outline: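 HepG2-AhR-luc (HG2L7.5c1) cells, 4000/well, were preincubated 5 h at 37C, exposed to compound in qHTS format for 24 hr at 37C, then given CellTiter-Fluor for 30 min; viability was read as fluorescence in the reporter wells.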

[3] = qHTS assay to identify small molecule antagonists of the peroxisome proliferator-activated receptor gamma (PPARg) signaling pathway - cell viability counter screen (AID 743194); also: nearly all actives have a fitted effect of over 55% in size
Outline: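 PPARg-UAS-bla HEK293H cells were plated, rested 5 h at 37 C, then treated with compounds plus rosiglitazone (50 nM final) for 17 h at 37 C; viability was then read by CellTiter-Glo luminescence after 30 min at room temperature.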

[4] = qHTS assay for small molecule agonists of the antioxidant response element (ARE) signaling pathway (AID 743202; active = well fitted activation curve with a large enough effect in the signal ratio in the repeat runs, not every such curve was filed as active; the % refers to the signal ratio)
Outline: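 Read-out: LiveBLAzer B/G FRET substrate fluorescence after 2 h at room temperature, following 16 h compound treatment at 37 C of HepG2 cells carrying an ARE-driven beta-lactamase reporter.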

[5] = qHTS assay for small molecule agonists of the antioxidant response element (ARE) signaling pathway - cell viability counter screen (AID 743203; calls by dose curve; also: nearly all actives have a fitted effect of over 55% in size)
Outline: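 HepG2 cells carrying ARE-driven beta-lactamase; 2,000 cells/well; 5 hrs plating; compound pinned from DMSO; 16 hrs 37C/5% CO2; CellTiter-Glo added; 30 min RT; luminescence.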

[6] = qHTS assay for small molecule activators of the heat shock response signaling pathway - cell viability counter screen (AID 743209); also: nearly all actives have a fitted effect of over 50% in size
Outline: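 Luminescence from CellTiter-Glo, added after the beta-lactamase FRET read, gave the viability signal. Cells were HSE-bla HeLa treated with DMSO-dissolved compounds for 5 h at 37 C following overnight plating.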

[7] = qHTS assay for small molecule activators of the heat shock response signaling pathway (AID 743210; active = well fitted activation curve with a large enough effect in the signal ratio in the repeat runs, with a control signal flat, not every such curve was filed as active; the % refers to the signal ratio; also: series mostly up to about 63 µM)
Outline: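 HSE-bla HeLa cells (beta-lactamase reporter under heat shock response elements) were exposed to compounds for 5 h at 37 C, then loaded with LiveBLAzer B/G FRET substrate for 2.5 h at room temperature before fluorescence reading.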

[8] = qHTS assay to identify small molecule agonists of the peroxisome proliferator-activated receptor delta (PPARd) signaling pathway - cell viability counter screen (AID 743211); also: nearly all actives have a fitted effect of over 55% in size
Outline: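 Read-out: CellTiter-Glo luminescence, 30 min RT, measured in the same wells as the beta-lactamase reporter. Cells: GeneBLAzer PPAR delta UAS-bla HEK293H, 3000 cells/well, compound exposure 17 h at 37C.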

[9] = qHTS assay to identify small molecule antagonists of the peroxisome proliferator-activated receptor delta (PPARd) signaling pathway - cell viability counter screen (AID 743213); also: nearly all actives have a fitted effect of over 50% in size
Outline: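 Cytotoxicity counter screen: CellTiter-Glo luminescence read 30 min after addition, in the same wells as the reporter assay. There, PPARd UAS-bla HEK293H cells (3000/well) were treated 17 h at 37 C with compound and 300 nM L165041.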

[10] = qHTS assay to identify small molecule agonists of the farnesoid-X-receptor (FXR) signaling pathway - cell viability counter screen (AID 743218); also: nearly all actives have a fitted effect of over 45% in size
Outline: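 HEK 293T FXR-bla cells; 5 h pre-incubation, 16 h compound exposure at 37 C; LiveBLAzer substrate 2 h RT, then CellTiter-Glo 30 min RT, luminescence.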

[11] = qHTS assay to identify small molecule antagonists of the farnesoid-X-receptor (FXR) signaling pathway - cell viability counter screen (AID 743221; active = well fitted cell-killing curve with a large enough effect in the repeat runs, not every such curve was filed as active; also: nearly all actives have a fitted effect of over 50% in size)
Outline: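 HEK 293T FXR-bla cells, 5 h pre-incubation; compound + CDCA 50 uM final, 16 h, 37 C; beta-lactamase FRET read first, then CellTiter-Glo luminescence, 30 min RT.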

[12] = qHTS assay to identify small molecule agonists of the vitamin D receptor (VDR) signaling pathway - cell viability counter screen (AID 743224); also: series mostly up to about 63 µM; nearly all actives have a fitted effect of over 50% in size
Outline: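 Luminescence from CellTiter-Glo, read after 30 min at room temperature, reports viability of VDR-bla cells treated with compounds for 16 h at 37C in the wells used for the beta-lactamase FRET read.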

[13] = target: Peroxisome proliferator-activated receptor delta (Homo sapiens) (UniProt Q03181); assay: qHTS assay to identify small molecule agonists of the peroxisome proliferator-activated receptor delta (PPARd) signaling pathway (AID 743212; calls by dose curve)
Outline: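 GeneBLAzer PPARd UAS-bla HEK293H cells (beta-lactamase reporter under UAS control), plated and rested 5 h at 37 C, then exposed to compounds in DMSO at 37 C; LiveBLAzer B/G FRET substrate added, 2 h room temperature, fluorescence read.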

[14] = target: Peroxisome proliferator-activated receptor delta (Homo sapiens) (UniProt Q03181); assay: qHTS assay to identify small molecule antagonists of the peroxisome proliferator-activated receptor delta (PPARd) signaling pathway (AID 743215; active = well fitted inhibition curve with a large enough effect in the signal ratio in the repeat runs, not every such curve was filed as active; the % refers to the signal ratio;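 also: cells stimulated with agonist L165041 at 300 nM final during compound exposure; series mostly up to about 62 µM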)
Outline: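 Read-out is beta-lactamase FRET fluorescence, measured 2 h after substrate addition at room temperature. Beforehand, UAS-bla HEK293H cells carrying the PPARd reporter were exposed to compounds with L165041 at 300 nM final for 17 h at 37 C.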

[15] = target: Vitamin D3 receptor (Homo sapiens) (UniProt P11473); assay: qHTS assay to identify small molecule agonists of the vitamin D receptor (VDR) signaling pathway (AID 743222; calls by dose curve)
Outline: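 VDR-bla cells, 2,000/well; 4 h preincubation 37C; cpd (DMSO) 16 h; LiveBLAzer B/G substrate 2 h RT; fluorescence intensity read.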

[16] = target: Vitamin D3 receptor (Homo sapiens) (UniProt P11473); assay: qHTS assay to identify small molecule antagonists of the vitamin D receptor (VDR) signaling pathway (AID 743223; active = well fitted inhibition curve with a large enough effect in the signal ratio in the repeat runs, not every such curve was filed as active; the % refers to the signal ratio)
Outline: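 Beta-lactamase reporter read-out: FRET substrate fluorescence after 2 h at room temperature, following 16 h exposure of VDR-bla cells to test compound plus 3 nM (final) 1alpha,25-dihydroxyvitamin D3 agonist at 37C.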

[17] = target: Peroxisome proliferator-activated receptor gamma (Homo sapiens) (UniProt P37231); assay: qHTS assay to identify small molecule agonists of the peroxisome proliferator-activated receptor gamma (PPARg) signaling pathway (AID 743094; active = well fitted activation curve with a large enough effect in the signal ratio in the repeat runs, not every such curve was filed as active; the % refers to the signal ratio)
Outline: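 Beta-lactamase FRET fluorescence was the read-out after a 1 h room-temperature substrate step, following 17 h compound treatment at 37C of HEK293H cells expressing a UAS-driven bla reporter responsive to PPARg.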

[18] = target: Bile acid receptor (Homo sapiens) (UniProt Q96RI1); assay: qHTS assay to identify small molecule antagonists of the farnesoid-X-receptor (FXR) signaling pathway (AID 743217; active = well fitted inhibition curve with a large enough effect in the signal ratio in the repeat runs, not every such curve was filed as active; the % refers to the signal ratio)
Outline: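 HEK 293T FXR-UAS-bla, 5000 cells/well; compound + CDCA 50 uM final; 16 h, 37 °C; B/G FRET substrate 2 h RT; fluorescence.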

[19] = target: Bile acid receptor (Homo sapiens) (UniProt Q96RI1); assay: qHTS assay to identify small molecule agonists of the farnesoid-X-receptor (FXR) signaling pathway (AID 743220; active = well fitted activation curve with a large enough effect in the signal ratio in the repeat runs, not every such curve was filed as active; the % refers to the signal ratio)
Outline: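 Beta-lactamase reporter under UAS control in GeneBLAzer FXR HEK 293T cells (5000/well) measured with LiveBLAzer FRET substrate after 2 h at room temperature. Compound exposure lasted 16 h at 37C.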

[20] = target: Peroxisome proliferator-activated receptor gamma (Homo sapiens) (UniProt P37231); assay: qHTS assay to identify small molecule antagonists of the peroxisome proliferator-activated receptor gamma (PPARg) signaling pathway (AID 743191; calls by dose curve; also: series mostly up to about 63 µM; nearly all actives have a fitted effect of over 30% in size)
Outline: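 GeneBLAzer PPARg UAS-bla HEK293H cells carrying a UAS-driven beta-lactamase reporter were plated at 3000 cells/well, preincubated 5 h at 37C, then given compound for 17 h at 37C; LiveBLAzer B/G FRET substrate was read after 1 h at room temperature.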

Vitamin D3 receptor (Homo sapiens), sequence (P11473 whole entry, looked up): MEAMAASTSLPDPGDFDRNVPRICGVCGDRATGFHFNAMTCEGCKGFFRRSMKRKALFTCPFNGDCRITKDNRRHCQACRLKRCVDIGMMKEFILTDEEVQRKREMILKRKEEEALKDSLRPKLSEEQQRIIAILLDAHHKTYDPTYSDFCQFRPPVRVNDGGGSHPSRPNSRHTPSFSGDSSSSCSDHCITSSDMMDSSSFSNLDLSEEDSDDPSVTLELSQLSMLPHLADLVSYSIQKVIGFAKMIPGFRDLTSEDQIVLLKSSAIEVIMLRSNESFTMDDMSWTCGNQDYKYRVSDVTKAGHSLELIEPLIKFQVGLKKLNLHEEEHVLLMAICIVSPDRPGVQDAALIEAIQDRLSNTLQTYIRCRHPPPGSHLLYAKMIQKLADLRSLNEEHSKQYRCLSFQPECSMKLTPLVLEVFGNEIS
Peroxisome proliferator-activated receptor delta (Homo sapiens), sequence (Q03181 whole entry, looked up): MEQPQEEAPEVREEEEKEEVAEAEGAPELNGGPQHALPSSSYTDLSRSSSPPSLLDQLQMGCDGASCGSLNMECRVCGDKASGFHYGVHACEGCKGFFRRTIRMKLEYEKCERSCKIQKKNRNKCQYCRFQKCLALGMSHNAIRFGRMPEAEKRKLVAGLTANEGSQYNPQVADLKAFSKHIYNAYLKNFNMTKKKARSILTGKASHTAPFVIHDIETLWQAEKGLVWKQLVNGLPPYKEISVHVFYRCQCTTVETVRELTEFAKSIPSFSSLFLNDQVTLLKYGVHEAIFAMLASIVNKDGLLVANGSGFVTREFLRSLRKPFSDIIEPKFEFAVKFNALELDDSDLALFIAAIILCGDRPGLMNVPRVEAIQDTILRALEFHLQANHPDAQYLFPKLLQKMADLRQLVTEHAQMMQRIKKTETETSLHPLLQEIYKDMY
Aryl hydrocarbon receptor (Homo sapiens), sequence (P35869 whole entry, looked up): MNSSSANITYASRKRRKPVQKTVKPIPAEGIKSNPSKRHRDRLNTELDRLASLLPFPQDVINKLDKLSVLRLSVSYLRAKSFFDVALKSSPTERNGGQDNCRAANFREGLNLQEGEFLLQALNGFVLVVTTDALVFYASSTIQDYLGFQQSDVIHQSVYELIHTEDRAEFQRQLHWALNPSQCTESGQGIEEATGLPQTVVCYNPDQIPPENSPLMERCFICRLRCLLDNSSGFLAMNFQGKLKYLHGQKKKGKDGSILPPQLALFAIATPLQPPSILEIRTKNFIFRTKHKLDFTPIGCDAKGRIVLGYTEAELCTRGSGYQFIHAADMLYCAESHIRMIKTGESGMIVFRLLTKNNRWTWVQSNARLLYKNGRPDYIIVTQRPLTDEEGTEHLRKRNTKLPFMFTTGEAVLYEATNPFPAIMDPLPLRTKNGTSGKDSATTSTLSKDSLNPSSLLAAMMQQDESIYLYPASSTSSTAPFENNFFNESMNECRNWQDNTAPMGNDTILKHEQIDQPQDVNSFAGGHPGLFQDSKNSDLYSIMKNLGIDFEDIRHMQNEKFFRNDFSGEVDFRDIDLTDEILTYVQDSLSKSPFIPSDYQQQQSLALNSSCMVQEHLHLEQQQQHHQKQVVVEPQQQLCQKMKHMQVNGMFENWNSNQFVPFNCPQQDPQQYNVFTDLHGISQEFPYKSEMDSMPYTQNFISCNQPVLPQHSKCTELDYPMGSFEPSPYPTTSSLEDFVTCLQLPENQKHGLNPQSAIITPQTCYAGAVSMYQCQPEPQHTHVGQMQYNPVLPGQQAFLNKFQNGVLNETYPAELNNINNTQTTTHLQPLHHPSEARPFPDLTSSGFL
Bile acid receptor (Homo sapiens), sequence (Q96RI1 whole entry, looked up): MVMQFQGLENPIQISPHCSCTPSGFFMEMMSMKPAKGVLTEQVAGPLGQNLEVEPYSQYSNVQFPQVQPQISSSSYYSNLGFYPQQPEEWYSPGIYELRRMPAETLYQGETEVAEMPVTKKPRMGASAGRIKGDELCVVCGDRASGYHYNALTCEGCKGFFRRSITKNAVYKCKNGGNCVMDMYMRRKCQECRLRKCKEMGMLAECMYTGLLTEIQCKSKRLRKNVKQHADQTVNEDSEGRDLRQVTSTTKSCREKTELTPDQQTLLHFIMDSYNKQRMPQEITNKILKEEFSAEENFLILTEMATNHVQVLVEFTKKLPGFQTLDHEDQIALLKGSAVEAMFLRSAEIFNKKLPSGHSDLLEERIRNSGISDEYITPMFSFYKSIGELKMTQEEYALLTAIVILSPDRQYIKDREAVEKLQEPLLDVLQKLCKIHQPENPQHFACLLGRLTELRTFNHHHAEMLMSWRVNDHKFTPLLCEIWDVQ
Peroxisome proliferator-activated receptor gamma (Homo sapiens), sequence (P37231 whole entry, looked up): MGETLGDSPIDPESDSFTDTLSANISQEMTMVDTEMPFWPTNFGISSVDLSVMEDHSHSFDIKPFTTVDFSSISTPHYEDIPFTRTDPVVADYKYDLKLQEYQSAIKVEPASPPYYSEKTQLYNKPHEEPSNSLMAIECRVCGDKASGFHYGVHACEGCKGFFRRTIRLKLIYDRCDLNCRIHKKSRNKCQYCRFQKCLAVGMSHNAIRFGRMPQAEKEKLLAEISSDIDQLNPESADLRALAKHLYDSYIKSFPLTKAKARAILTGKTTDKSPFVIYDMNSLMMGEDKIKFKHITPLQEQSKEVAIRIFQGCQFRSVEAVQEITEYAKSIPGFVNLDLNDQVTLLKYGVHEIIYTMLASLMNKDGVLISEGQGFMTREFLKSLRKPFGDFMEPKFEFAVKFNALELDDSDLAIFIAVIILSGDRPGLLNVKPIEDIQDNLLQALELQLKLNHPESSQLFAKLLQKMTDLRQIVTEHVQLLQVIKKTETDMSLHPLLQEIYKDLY

Row | Structure (SMILES) | Potency [1] | Potency [2] | Potency [3] | Potency [4] | outcome [5] | outcome [6] | outcome [7] | Potency [8] | Potency [9] | outcome [10] | Potency [11] | outcome [12] | outcome [13] | outcome [14] | outcome [15] | outcome [16] | outcome [17] | outcome [18] | outcome [19] | outcome [20]
1 | C=C(C)[C@H]1CC=C(C)CC1 | inactive | inactive | inactive | inactive | inactive | inactive | inactive | inactive | inactive | inactive | inactive | inactive |  |  |  |  |  |  |  | 
2 | CCO[Si](C)(OCC)OCC | inactive | inactive | inactive | inactive | inactive | inactive | inactive | inactive |  |  |  | inactive | inactive | inactive | inactive | inactive |  |  |  | 
3 | C=CC(=O)OCCCCCC | inactive | inactive | inactive |  | inactive | inactive | inactive |  | inactive | inactive | inactive | inactive | inactive |  |  |  |  |  |  | 
4 | C1CCCCCCCCCCC1 | inactive | inactive | inactive | inactive | inactive |  | inactive |  | inactive | inactive | inactive | inactive | inactive | inactive | inactive | inactive |  |  |  | 
5 | CCOC(=O)[C@H](CCc1ccccc1)N[C@@H](C)C(=O)N1CCC[C@H]1C(=O)O | inactive |  |  |  | inactive | inactive | inactive |  |  | inactive | inactive | inactive | inactive | inactive | inactive |  | inactive | inactive |  | 
6 | CCCOCC(C)OCC(C)O (centres undefined) | inactive | inactive |  |  | inactive | inactive | inactive | inactive | inactive | inactive | inactive | inactive |  |  | inactive | inactive |  | inactive | inactive | 
7 | CCN1CCCC1CNC(=O)c1cc(S(N)(=O)=O)ccc1OC (centres undefined) |  | inactive | inactive | inactive | inactive |  | inactive | inactive |  | inactive | inactive | inactive |  |  | inactive | inactive | inactive |  |  | inactive
8 | NC(=O)c1c(Cl)cccc1Cl | inactive | inactive | inactive | inactive | inactive | inactive | inactive |  | inactive | inactive | inactive |  | inactive | inactive | inactive | inactive |  | inactive | inactive | 
9 | C=CCOc1nc(OCC=C)nc(OCC=C)n1 | 54.5 µM (active) | inactive |  |  | inactive | inactive | inactive | inactive |  | inactive | inactive | inactive | inactive | inactive | inactive |  |  |  |  | 
10 | CCCCCCC(CCCCCCCCCCC(=O)OCC(COC(C)=O)OC(C)=O)OC(C)=O (centres undefined) | inactive | inactive | inactive |  | inactive |  | inactive |  | inactive |  |  | inactive |  | inactive | inactive | inactive |  |  | inactive | 
11 | C=CCOCC(O)CS(=O)(=O)O (centres undefined) |  | inactive | inactive | inactive | inactive | inactive | inactive | inactive | inactive | inactive | inactive | inactive | inactive | inactive | inactive |  | inactive |  |  | 
12 | CC(C)CCCC(C)NCCC(C)C (centres undefined) |  |  | inactive |  | inactive | inactive | inactive |  | inactive | inactive | inactive | inactive | inactive |  | inactive | inactive |  |  |  | inactive
13 | CSc1nc(NC2CC2)nc(NC(C)(C)C)n1 |  | inactive | inactive |  | inactive | inactive |  | inactive | inactive | inactive |  | inactive | inactive | inactive |  |  |  |  |  | 
14 | COc1cc(O)cc(O)c1 |  | inactive | inactive |  | inactive | inactive |  |  | inactive | inactive |  | inactive | inactive |  | inactive | inactive |  | inactive | inactive | inactive
15 | CCCCC=O |  | inactive | inactive | inactive | inactive | inactive | inactive | inactive | inactive | inactive | inactive | inactive |  |  | inactive | inactive |  |  | inactive | 
16 | O=C(CCOCCOCCOCCOCCC(=O)Nc1c(I)cc(I)c(C(=O)O)c1I)Nc1c(I)cc(I)c(C(=O)O)c1I |  |  | inactive | inactive | inactive | inactive | inactive |  | inactive | inactive | inactive | inactive |  |  | inactive | inactive |  |  |  | 
17 | CCCCCCCCCCCCI |  | inactive | inactive | inactive | inactive |  | inactive | inactive | inactive | inactive | inactive |  |  |  | inactive | inactive |  | inactive | inactive | 
18 | O=c1[nH]c(=O)n([C@H]2O[C@H](CO)[C@@H](O)[C@@H]2O)cc1/C=C\Br |  |  |  |  | inactive | inactive |  |  | inactive | inactive | inactive | inactive | inactive | inactive |  |  |  |  |  | 
19 | Oc1ccc2c(c1)OC[C@@H](N1CCC(O)(c3ccc(F)cc3)CC1)[C@H]2O |  | inactive | inactive |  | inactive | inactive | inactive | inactive |  | inactive | inactive | inactive | inactive | inactive | inactive |  |  |  |  | inactive
20 | Cc1c(F)cc2c(=O)c(C(=O)O)cn3c2c1CCC3C (centres undefined) |  |  |  | inactive | inactive |  | inactive | inactive | inactive | inactive |  | inactive | inactive |  | inactive | inactive |  |  |  | 
21 | COc1ccc2cc(C=O)ccc2c1 |  |  | inactive | inactive | inactive | inactive | inactive | inactive | inactive | inactive | inactive |  | inactive |  | inactive | inactive |  |  |  | 
